From PubChem
Compounds with a hit are over-represented: about 2.2% of the library has one in this group of screens.
A549 viability: counter-screen for Nrf2 inhibitors: cytotoxicity in A549 cells; A549 ARE-Fluc cells, CellTiter-Fluor viability, 18-24 h; Potency, µM (titrated, usually from 46 µM), most hits filed as inhibitors; hit rate 0.16% among 390,000
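Cytotoxicity counterscreen: CellTiter-Fluor fluorescence was measured in A549 ARE_Fluc cells after 18-24 h of compound exposure in a concentration series. The subsequent BugLite luminescent read reports ARE-luciferase activity.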
Nrf2 block: blocks Nrf2 signaling | hit rate 2.1% among 360,000 | Potency, µM (series often up to 46 µM), usual class: inhibitors | A549 ARE-Fluc reporter, luciferase luminescence, 18-24 h; further: nearly all actives have a fitted effect of over 60% in size
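Two sequential reads on A549 ARE_Fluc cells exposed to compound for 18-24 h: a CellTiter-Fluor fluorescence read for viability, then a luciferase luminescence read for Nrf2/ARE activity.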
Nrf2 activator: activators of Nrf2 (ARE) signaling | AREc32 ARE-luciferase reporter (MCF7-derived line), luminescence, 24 h | Potency, µM (top dose mostly 46.1 µM), actives largely listed as activators | hit rate 0.31% among 410,000; further: nearly all actives have a fitted effect of over 65% in size
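ARE activation measured as luciferase luminescence (Steady-Glo, 30 min RT) in AREc32_Fluc cells after 24 hr compound exposure at 37 deg C, 5% CO2; cells seeded overnight at 1000/well in OPTI-MEM, 5% FBS.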
Pin1 inh: blocks the human prolyl isomerase Pin1; Pin1 FP peptide displacement, HiFluor488, 10 min; Potency, µM (highest dose often 115 µM), hits mostly inhibitors; hit rate 0.009% among 390,000; active means well fitted inhibition curve with a large enough effect in the polarisation, with a control signal flat, not every such curve was filed as active; inconclusive means small, poorly fitted or top-dose-only effect, or effect the other way, or a change in a side signal; inactive means no such curve, though single readings can be large or run the other way; the % refers to the polarisation
Target sequence (Q13526 whole entry, looked up): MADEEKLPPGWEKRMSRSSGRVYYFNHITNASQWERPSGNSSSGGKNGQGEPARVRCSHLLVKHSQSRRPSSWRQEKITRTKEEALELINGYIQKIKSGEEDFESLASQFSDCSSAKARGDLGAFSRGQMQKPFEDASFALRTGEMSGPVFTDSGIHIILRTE
Of the large screens only hits and unclear results are named; the others gave an inactive call; ! = a repeat was not active. Unless noted, the call rests on the fitted dose curve; in most records, active means well fitted curve in the direction sought with a large enough effect; inconclusive means small, poorly fitted or top-dose-only effect, or another doubt; inactive means no such curve, though single readings can be large; an effect the other way counts as inactive or inconclusive.

O=C1C(Nc2ccccc2)=C/C(=N/S(=O)(=O)c2cccs2)c2ccccc21	A549 viability 15µM, Nrf2 block 8.2µM, Pin1 inh inconclusive
COc1cc2c(O)c3c(c(-c4ccc5c(c4)OCO5)c2cc1OC)C(=O)OC3	A549 viability 18µM, Nrf2 block inconclusive
O=C(c1cc(C2CC2)nc2ccccc12)N1N=C(C(F)F)CC1(O)C(F)F (stereo not given)	none
COc1ccccc1NC(=O)c1csc2c1CCCC2	none
CCOC(=O)c1ccccc1OCc1cc(C2Nc3ccccc3C(=O)N2c2cccc3ccccc23)ccc1OC (stereo not given)	Nrf2 block inconclusive (no result: Nrf2 activator)
CCCCC(=O)Nc1ccc(C)c(S(=O)(=O)N2CCCCCC2)c1	A549 viability inconclusive, Nrf2 block 16.4µM
CCN1C(=O)Nc2cccc3cccc1c23	Nrf2 block 8.2µM, Nrf2 activator inconclusive
COc1cc(-c2cc(C(=O)Nc3ccccc3N3CCOCC3)c3ccccc3n2)cc(OC)c1OC	Nrf2 block inconclusive
CCOC(=O)C1=C(C)NC(=O)NC1c1ccc([N+](=O)[O-])o1 (stereo not given)	none
CC1(c2nnc(-c3ccncc3)o2)CC(c2ccc([N+](=O)[O-])cc2)=NO1 (stereo not given)	Nrf2 block 11.6µM
CCN1C(=O)/C(=C/C=C2\C=CN(CC)c3ccccc32)SC1=S	none
NC(=NCCCCCCN=C(N)/N=C(\N)Nc1ccc(Cl)cc1)/N=C(\N)Nc1ccc(Cl)cc1	A549 viability inconclusive, Nrf2 block 23µM!
O=C(Nc1ccc(F)cc1)c1cccc(N2C(=O)C3C4C=CC(C5CC45)C3C2=O)c1 (stereo not given)	Nrf2 block 14.6µM
Cc1ccc(CON=C2CCN(c3ncc(C(F)(F)F)cc3Cl)CC2)cc1	none
COC(=O)c1ccc(NC(=O)c2cccc(N3C(=O)C4C5C=CC(C6CC56)C4C3=O)c2)cc1 (stereo not given)	A549 viability inconclusive, Nrf2 block 20.6µM
CCN1/C(=C/c2ccc3cc(C)ccc3[n+]2CC)Sc2ccc3sccc3c21	A549 viability inconclusive, Nrf2 block 6.51µM
COc1ccc(C(=O)NCCn2cc(SCC(=O)Nc3nnc(C)s3)c3ccccc32)cc1	Nrf2 block 10.3µM
CCN(Cc1nc2ccccc2c(=O)[nH]1)C(=O)COc1ccccc1Cc1ccccc1	Nrf2 block 16µM
COc1ccc(C2CC(=O)c3c(C)nc(N4CCN(Cc5ccccc5)CC4)nc3C2)cc1OC (stereo not given)	Nrf2 block 18.4µM (no result: A549 viability)
CN(C)c1ccc(C(C(=O)NCC2CCCO2)N(C(=O)c2snc(C(N)=O)c2N)c2ccccc2)cc1 (stereo not given)	none
COc1cccc(/C=C/c2nc(C#N)c(N3CCCCC3)o2)c1	none
O=C(CSc1ccc(F)cc1)N1CCC(c2nc3ccccc3s2)CC1	Nrf2 block 18.4µM
CC1CCc2cc(F)ccc2N1C(=O)CSc1nnc2c(n1)[nH]c1ccc(F)cc12 (stereo not given)	A549 viability inconclusive, Nrf2 block 21µM
O=S(=O)(c1cccs1)N1CCN(c2ccnc3cc(Cl)ccc23)CC1	A549 viability inconclusive, Nrf2 block inconclusive
Cc1nc(-c2ccc(S(=O)(=O)Nc3ccc(C)c(C)c3)s2)cs1	Pin1 inh inconclusive (no result: Nrf2 activator)
C/C(=N\Nc1nccnc1Cl)c1ccc(Cl)c(Cl)c1	Nrf2 block inconclusive, Nrf2 activator 14.1µM
CC1CCCCC1NC(=O)NC(=O)CCl (stereo not given)	Nrf2 activator 14.1µM
Cc1onc(-c2ccccc2)c1C(=O)NC(=S)NNC(=O)c1ccccc1O	Nrf2 block inconclusive
Cc1ccc(C(c2sc3nc(-c4ccco4)nn3c2O)N2CCN(Cc3ccccc3)CC2)cc1 (stereo not given)	none (no result: Nrf2 block)
CCOC(=O)C1=CCC2c3c(c4ccccc4n3C)C(=O)C1N2C(=O)OC(C)(C)C (stereo not given)	A549 viability inconclusive, Nrf2 block 14.6µM
COc1ccc(C(=O)N(Cc2ccccc2)Cc2cccs2)c(O)c1	none (no result: Nrf2 activator)
Cc1nn(C)c(C)c1CNC(=O)c1nn2c(c1Cl)NC(c1cccs1)CC2C(F)(F)F (stereo not given)	Nrf2 block 16µM
COc1ccc2c(c1)Oc1ncn(CCN3CCOCC3)c(=N)c1C2c1ccc(OC)c(OC)c1 (stereo not given)	none (no result: Nrf2 activator)
Cc1nn(-c2ccccc2)c(N2CCCC2)c1/C=N/Nc1ccc(S(=O)(=O)Nc2ccccc2)cc1[N+](=O)[O-]	A549 viability inconclusive, Nrf2 block 8.2µM
CC(=O)NCCNC(=O)c1ccc2c(=O)n(CCc3ccccc3)c(=O)[nH]c2c1	none
CC(C)CCN(C(=O)c1csnn1)C(C(=O)NC1CCCC1)c1ccc(F)cc1 (stereo not given)	A549 viability 18.4µM, Nrf2 block 23.1µM
O=C1C=C(N2CCOCC2)c2ccccc2C1=O	A549 viability inconclusive, Nrf2 block 21µM
O=S1(=O)c2cccc3cccc(c23)N1Cc1nnc(-c2ccccc2Br)o1	Nrf2 block 21µM
O=C(NCc1ccccc1)c1nc(S(=O)(=O)Cc2ccccc2)ncc1Cl	A549 viability inconclusive, Nrf2 block inconclusive
CCN1C(=O)/C(=C\c2ccco2)C(C(=O)OC)=C1C	Nrf2 activator 10µM
